# Results published in the supplement of paper PMC7830784.
# Where a name gives a salt, the structure may show the parent alone.
# System: Brugia pahangi adult female
# Experiment: IC50 motility inhibition on day 3
# Conditions: 3 days
# Experimental: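 Single adult female Brugia pahangi worms in 24-well plates (RPMI-1640, 5% FBS, 37 °C) were treated with 10 µM of each compound from a 2121-drug library (4 replicates; 1% DMSO vehicle and 10 µM auranofin controls). Motility was recorded with WormAssay dark-field imaging, and % inhibition of motility on day 3 is relative to vehicle. IC50 values for selected hits come from a 6-point dilution series (30 to 0.1 µM) fitted in GraphPad Prism.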
row,Compound,IC50 motility inhibition on day 3 [µM]
1,Clc1ccc(COC(Cn2ccnc2)c2ccc(Cl)cc2Cl)cc1 (stereo not given) [econazole nitrate],3.97
2,Cc1cc(C2CCCCC2)n(O)c(=O)c1 [ciclopirox olamine],0.287
3,CN(C)c1ccc2nc3ccc(=[N+](C)C)cc-3sc2c1 [methylene blue],1.06
4,CCCCCCCCCc1ccc(OCCOCCOCCOCCOCCOCCOCCOCCOCCO)cc1 [nonoxynol-9],3.24
5,CC(C)(C)CC(C)(C)c1ccc(OCCOCC[N+](C)(C)Cc2ccccc2)cc1 [benzethonium chloride],1.4
6,Oc1ccc2ccccc2c1 [beta-naphthol],8.31
7,CC1=CC(=O)c2ccccc2C1=O [menadione],4.23
8,CC[n+]1c(-c2ccccc2)c2cc(N)ccc2c2ccc(N)cc21 [homidium bromide],5.43
9,C1CCC(C(CC2CCCCN2)C2CCCCC2)CC1 (stereo not given) [perhexiline maleate],7.46
10,O=[N+]([O-])c1ccc(O)c2ncccc12 [nitroxoline],6.7
